Source: PubChem BioAssay AID1220 (Sanford-Burnham Center for Chemical Genomics, 2008)
Among all 190,000 compounds or so, about 1,300 (0.68%) were called active. No stated cut-off is given here; in the data, active means inhibition above about 50%; inactive means the rest. The list comes from a sample in which actives are over-represented; it also holds similar structures and randomly drawn compounds.

Molecular target: Mannose-6-phosphate isomerase (Homo sapiens) (UniProt P34949)
Experiment: MPI inhibition at elevated mannose 6-phosphate – biochemical, fluorescence intensity, high mannose 6-phosphate, primary screen (AID 1220)
Details: recombinant PMI enzyme, coupled fluorescence intensity; at 20 µM; hits give high values

Chain of Mannose-6-phosphate isomerase (Homo sapiens) (P34949 whole entry, looked up): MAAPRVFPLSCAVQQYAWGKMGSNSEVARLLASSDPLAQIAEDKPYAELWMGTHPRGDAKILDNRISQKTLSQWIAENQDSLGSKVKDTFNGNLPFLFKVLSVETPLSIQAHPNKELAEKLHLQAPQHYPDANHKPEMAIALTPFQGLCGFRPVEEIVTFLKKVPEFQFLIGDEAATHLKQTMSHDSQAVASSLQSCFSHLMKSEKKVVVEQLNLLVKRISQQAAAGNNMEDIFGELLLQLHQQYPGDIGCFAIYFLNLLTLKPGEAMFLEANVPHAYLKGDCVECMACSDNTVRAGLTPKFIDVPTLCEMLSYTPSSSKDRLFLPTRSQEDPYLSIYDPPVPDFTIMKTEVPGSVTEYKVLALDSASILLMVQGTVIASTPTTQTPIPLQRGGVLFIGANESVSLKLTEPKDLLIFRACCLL

Row | SMILES | inhibition
1 | COc1ccc(OCCNc2cc(N3CCOCC3)ccc2[N+](=O)[O-])cc1 | 5.4% (inactive)
2 | O=c1c2ccccc2ncn1CCOc1ccccc1[N+](=O)[O-] | -2.8% (inactive)
3 | O=C(CCN1C(=O)COc2ccccc21)NCCC1=CCCCC1 | 19.9% (inactive)
4 | CC(C)(C)NC(=O)C(c1ccc(OCC(N)=O)cc1)N(C(=O)c1cccnc1)C1CC1 (stereo not given) | -7.4% (inactive)
5 | COCCCNC(=S)Nc1cccc2ncccc12 | 54.4% (active)
6 | CC(=O)c1ccccc1OC(=O)CCN1C(=O)C2C3C=CC(C4CC34)C2C1=O (stereo not given) | 59.3% (active)
7 | CCCCOC(=O)c1ccc(Nc2ccc([N+](=O)[O-])cn2)cc1 | -10.3% (inactive)
8 | CNc1nc2ccccc2n1N | -3.8% (inactive)
9 | O=C1C=C(Nc2cccc(O)c2)CC(c2ccco2)C1 (stereo not given) | 12% (inactive)
10 | CN(/N=C/c1ccc([N+](=O)[O-])o1)c1ccccc1 | -3.1% (inactive)
11 | CCn1nnnc1-c1ccc(OC)c(S(=O)(=O)Nc2ccc(C)c(C)c2)c1 | -3.8% (inactive)
12 | Cc1ccccc1Nc1ncccc1C(=O)N1CCOCC1 | -9.3% (inactive)
13 | CCCCC(=O)OCC(=O)c1[nH]c(C)c(C(C)=O)c1C | -12% (inactive)
14 | CCc1ccc(NC(=O)c2c(C(=O)Nc3ccccc3)sc3nc(C)cc(=O)n23)cc1 | -2.4% (inactive)
15 | CC(C(=O)Nc1cccc([N+](=O)[O-])c1)N1CCN(C/C=C/c2ccccc2)CC1 (stereo not given) | 12% (inactive)
16 | COc1ccc2ccccc2c1C1CC(=O)N2CN(C3CCCCC3)CSC2=C1C#N (stereo not given) | 52.1% (active)
17 | Brc1ccc(C2=Nc3cccc4cccc(c34)N2)o1 | 12.1% (inactive)
18 | CN(C)CC/C=C1\c2ccccc2Sc2ccc(Cl)cc21 | -12.5% (inactive)
19 | CCOC(=O)c1ccc2c(c1)N(CC(=O)N1CCCCC1)C(=O)C(C)(C)O2 | 5.7% (inactive)
20 | O=C(O)c1ccccc1C(=O)Nc1ccccn1 | 7.2% (inactive)
21 | CC1CCN(C(=S)Nc2ccc(F)cc2)CC1 | -10.5% (inactive)
22 | Cc1ccc(NC2=CC(=O)C(=O)c3ccccc32)cc1 | 56.2% (active)
23 | COc1ccc(NC(=O)CSc2ccc(F)cc2)cc1S(=O)(=O)N1CCCCC1 | 8.6% (inactive)
24 | Cc1c(NC(=O)CN2c3cccc4cccc(c34)S2(=O)=O)c(=O)n(-c2ccccc2)n1C | 5% (inactive)
25 | O=C(OCc1cccnc1)C1=Cc2ccccc2OC1 | -1.4% (inactive)
26 | CC(=O)NC1(C2CCCCC2=O)CCCCC1 (stereo not given) | 4.2% (inactive)
27 | CO[C@H]1C=CO[C@@]2(C)Oc3c(C)c(O)c4c(O)c(c5c(nc6cc(C)ccn65)c4c3C2=O)NC(=O)C(C)=CC=C[C@H](C)[C@H](O)[C@@H](C)[C@@H](O)[C@@H](C)[C@H](OC(C)=O)[C@@H]1C | 32.2% (inactive)

Row | SMILES | inhibition
28 | CCCCNC(=S)Nc1cccc2cnccc12 | 3.6% (inactive)
29 | CCOC(=O)c1c(C)oc2c1cc(O)c1ccccc12 | 54.3% (active)
30 | CC1=C(C#N)c2nc(N)c(C#N)c(C)c2/C1=C\c1ccc(-c2ccccc2C(=O)O)o1 | 10.6% (inactive)
31 | O=C(COc1ccccc1[N+](=O)[O-])NNC(=O)Nc1cccc2ccccc12 | 59.8% (active)
32 | COCC(=O)Nc1nnc(CCc2ccccc2)s1 | 9.8% (inactive)
33 | CCOc1ccccc1-n1cnc2cc(C(=O)NCc3ccco3)ccc21 | -4.7% (inactive)
34 | COC(=O)COc1ccc(/C=C2/NC(=O)N(CC(=O)OC)C2=O)cc1 | 1.1% (inactive)
35 | CN1CCN(CC(=O)Nc2cc(N3CCOCC3)ccc2[N+](=O)[O-])CC1 | 62.6% (active)
36 | O=c1[nH]c(Cc2ccccn2)nc2scc(-c3ccccc3Cl)c12 | -108% (inactive)
37 | Cc1cccc(NC(=O)c2ccoc2C)n1 | 9.2% (inactive)
38 | Cc1cc(C)nc(NS(=O)(=O)c2ccc(Br)cc2)n1 | -3.5% (inactive)
39 | CCc1ccc2c(c1)c1nc(C)sc1n2CC(=O)OC | 5.8% (inactive)
40 | O=C1CC(=O)N(CCNc2ncc(C(F)(F)F)cc2Cl)C(=O)N1 | 2.4% (inactive)
41 | CC(C)OC(=O)CSc1nnc2c(n1)[nH]c1ccc(F)cc12 | -5.2% (inactive)
42 | CC(C)CCN(C(=O)CNC(=O)c1cccs1)C(C(=O)NC1CCCC1)c1ccncc1 (stereo not given) | -1.9% (inactive)
43 | Cc1nn(-c2ccccn2)c2c1C(=O)C(Br)CC2 (stereo not given) | 72.9% (active)
44 | Cc1cc(-c2ccco2)n(CC(=O)O)n1 | -2.6% (inactive)
45 | CC1Oc2ccccc2N(CC(=O)NCc2cccs2)C1=O (stereo not given) | 5.4% (inactive)
46 | Cc1cc(C(F)(F)F)nn1C(=O)c1cccnc1Cl | 6.5% (inactive)
47 | CCCCn1c(NC(=O)c2ccc(Br)o2)c(S(=O)(=O)c2ccccc2)c2nc3ccccc3nc21 | 5.9% (inactive)
48 | CCC(=O)NC1=C(NC(C)c2ccccc2)C(=O)c2ccccc2C1=O (stereo not given) | -10.2% (inactive)
49 | C/C(=N\NC(=O)CNc1cccc2ccccc12)c1ccc(Br)s1 | 52% (active)
50 | CC(OC(=O)c1cccnc1)C(=O)Nc1ccc2c(c1)OCO2 (stereo not given) | 2.7% (inactive)
51 | O=C(CCn1c(=O)sc2ccccc21)Nc1nccs1 | 4.8% (inactive)
52 | N#C/C(=C\c1ccncc1)C(N)=O | 17.1% (inactive)
53 | CCCc1cc(C(=O)Cc2ccc(C(=O)OCC)o2)c(O)cc1O | -51.6% (inactive)
54 | Cc1ccccc1Nc1ncnc(N)n1 | -3.4% (inactive)

Row | SMILES | inhibition
55 | O=C(O)C1CN(c2ncccc2[N+](=O)[O-])C1 | 26.1% (inactive)
56 | Nn1c(COc2ccc(Cl)cc2)n[nH]c1=S | 10.2% (inactive)
57 | O=S(=O)(c1ccccc1)c1nc(NCc2cccnc2)sc1Cl | -5.8% (inactive)
58 | COc1ccc(N2CC(NC(=O)NCC(C)C)CC2=O)cc1 (stereo not given) | 7.2% (inactive)
59 | CCOc1ccc(N=Nc2c(=O)[nH]n3c(C)cc(C)nc23)cc1 | 18% (inactive)
60 | Cc1cc(N2CCN(C)CC2)nc2ccc(NC(=S)NCCCN3CCc4ccccc4C3)cc12 | 58.5% (active)
61 | COc1ccc(CN2CCc3cc(OC)c(OC)cc3C2)cc1O | 4.1% (inactive)
62 | O=C(CCCNC(=O)/C(=C\c1ccc(F)cc1)NC(=O)c1ccccc1)OCc1ccccc1 | 3.3% (inactive)
63 | N#CCSc1nc2sc3c(c2c(=O)n1C1CCCCC1)CCCC3 | 52.4% (active)
64 | O=C(Cc1ccc(Cl)cc1)Nc1cccc(S(=O)(=O)Nc2ccccc2F)c1 | 10.4% (inactive)
65 | O=S(=O)(O/N=C1\CCCc2ccccc21)c1ccc(Cl)cc1 | -28.3% (inactive)
66 | O=C(N/N=C/c1c[nH]c2ccccc12)c1cc(-c2ccccc2)n[nH]1 | -2.4% (inactive)
67 | Fc1cc(F)cc(NC(=S)N2CCC(c3ccccc3)C2)c1 (stereo not given) | -2.1% (inactive)
68 | Cc1cc(C)cc(NC(=S)Nc2cccc3cnccc23)c1 | 59.3% (active)
69 | CN1CCN(c2nc(-c3ccc(Cl)s3)cs2)CC1 | -4.8% (inactive)
70 | COc1nccc(Nc2ccccc2)c1C#N | -7.6% (inactive)
71 | CCN1CCc2c(OCC(=O)N3CCC(C)CC3)cccc2C1=O | -8.8% (inactive)
72 | CN(C)/C=N/c1nc(-c2ccc3c(c2)OCO3)cs1 | 7.4% (inactive)
73 | Cc1ccc(-c2csc(NC(=O)CSc3ncn(-c4ccccc4)n3)n2)cc1 | 0% (inactive)
74 | Clc1cccc(CN2COc3c(cc(Cl)c4cccnc34)C2)c1 | 51.8% (active)
75 | O=C(Nc1ccccc1)C1=C[C@H](c2ccccc2)C[C@H](OCc2ccc(CO)cc2)O1 | 8.7% (inactive)
76 | CCOc1ccc(C(NC(=O)/C=C/c2ccco2)c2ccc(OC)c(OC)c2)cc1 (stereo not given) | 10.3% (inactive)
77 | C#CCOCCOCCOCCNc1nc(N2CCN(C(=O)[C@H]([C@@H](C)CC)n3cc(CCCCN)nn3)CC2)nc(N2CCN(C(=O)[C@H](C)n3cc(CCC(=O)O)nn3)CC2)n1 | -27.7% (inactive)
78 | O=C(CN1C(=O)S/C(=C\c2ccc(O)cc2)C1=O)c1ccccc1 | 12.5% (inactive)
79 | COc1ccc(NC(=O)c2ccc(Br)o2)cc1 | 13.3% (inactive)
80 | Cn1c(CN2CCOCC2)c(C#N)c2ccccc21 | 3% (inactive)
81 | COCCNC(=O)/C(C#N)=C/c1cc(C)n(C2CCCCC2)c1C | -6.4% (inactive)

Row | SMILES | inhibition
82 | CCOC(=O)c1sc2ncnc(N3CCN(CC)CC3)c2c1C | -2.6% (inactive)
83 | O=C1NC(=S)S/C1=C\c1ccc(SCc2ccccc2)o1 | 66.9% (active)
84 | Cc1oc(/N=C/c2c(O)ccc3ccccc23)c(C#N)c1C | 53.7% (active)
85 | COc1ccc(OC)c(S(=O)(=O)Nc2ccccc2SC)c1 | 57.1% (active)
86 | COc1cc(Cl)c(C)cc1NC(=O)CSc1nnc(CCC(=O)O)c(=O)[nH]1 | 6.6% (inactive)
87 | O=C(CSc1c2c(nc3cc(Cl)ccc13)CCCC2)NCCN1CCOCC1 | 2.2% (inactive)
88 | CCOc1cc(NC(=S)NCCCN2CCOCC2)c(OCC)cc1NC(=O)c1ccccc1 | 24.1% (inactive)
89 | CC(C)CC1NC(=O)N(CC(=O)N2CCCc3ccccc32)C1=O (stereo not given) | -5.9% (inactive)
90 | Cc1ccc(C(=O)CSc2n[nH]c(C)n2)cc1 | -0.9% (inactive)
91 | O=CN1CCN(C(C(=O)NC2CCCC2)c2cc3c(cc2[N+](=O)[O-])OCO3)CC1 (stereo not given) | 31.4% (inactive)
92 | COc1ccc(S(=O)(=O)N2CCOC2CNC(=O)C(=O)NCCc2ccc(OC)c(OC)c2)cc1C (stereo not given) | 52.2% (active)
93 | CC[C@H](C)C(C(=O)N1CCN(C(=O)OC(C)(C)C)CC1)n1cc(C(Cc2ccc(O)cc2)NC(=O)OC(C)(C)C)nn1 (stereo not given in full) | 6.3% (inactive)
94 | O=C(c1ccco1)c1coc2c1cc(O)c1ccccc12 | 51.1% (active)
95 | CCOC(=O)c1c(C)oc2cc(Br)c(OC(=O)N3CCOCC3)cc12 | 11.1% (inactive)
96 | CCn1cc(C(=O)O)c(=O)c2cnc(N3CCNCC3)nc21 | 14.5% (inactive)
97 | O=C(Nc1ccccc1-c1ccccc1)C1CCC1 | 8.4% (inactive)
98 | OC(COCc1ccc(Cl)cc1)CN1CCN(CC(O)COCc2ccc(Cl)cc2)CC1 (stereo not given) | -11.7% (inactive)
99 | Oc1ccc(-c2cn3c(n2)SCC3)cc1O | 53.1% (active)
100 | COc1ccc(Cn2nnc3c(=O)[nH]c(C4CCCN(C(=O)c5ccccc5)C4)nc32)cc1 (stereo not given) | -5.4% (inactive)
101 | Cc1ccc(C=Nc2ccccc2C(N)=O)cc1 | 0.6% (inactive)
102 | O=C(Cc1cccs1)Nc1ccc(S(=O)(=O)N2CCCC2)cc1 | 39.8% (inactive)
103 | O=C(O)C1=C[C@H](c2csc3ccccc23)C[C@H](OCCCCO)O1 | -1.5% (inactive)
104 | CCOc1ccc(C(C)NC(=O)CCC(=O)O)cc1 (stereo not given) | 1.9% (inactive)
105 | COc1cccc(NC(=O)c2ccc(-c3ccccc3[N+](=O)[O-])o2)c1 | -0.2% (inactive)
